Sampled rows, rich in hits. Any-hit rate of the full collection: about 19%.
LASV entry inh: Lassa virus entry inhibition | 300,000 tested, 1.2% active | AID 540256 | Potency, µM (doses to about 37.9 µM), inactives show top-dose activity change, negative = inhibition, most hits filed as inhibitors | Lassa virus pseudotype entry inhibition, cell reporter; calls by dose curve; tested in HEK293 cells; also: potency is read from the fitted curve at half-maximal effect; % is scaled to controls: 0 for no effect and ±100 for the full control effect; nearly all actives have a fitted effect of over 50% in size
MARV entry inh: Marburg virus entry inhibition | Marburg virus pseudotyped entry inhibition, cell reporter | Potency, µM (series often up to 37.8 µM), for the others: at the highest dose activity change, negative = inhibition, usual class: inhibitors | 300,000 tested, 1.8% active | AID 540276; calls by dose curve; tested in HEK293 cells; also: potency is read from the fitted curve at half-maximal effect; % is scaled to controls: 0 for no effect and ±100 for the full control effect
Pf growth 48h: P. falciparum growth inhibition at 48 hours (one generation) | P. falciparum luciferase growth in erythrocytes, 48 h | Potency, µM (highest dose often 28.7 µM), for the others: top-dose activity change, negative = inhibition, most hits filed as inhibitors | 310,000 tested, 5.9% active | AID 504832; also: potency is read from the fitted curve at half-maximal effect; % is scaled to controls: 0 for no effect and ±100 for the full control effect
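Here the parasites carry a stable luciferase gene and grow inside erythrocytes in Albumax-based RPMI medium with compound for one erythrocytic cycle. Activity is scored as loss of luminescent signal.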
Cycloheximide cs: counter-screen for Shiga toxin inhibitors: cycloheximide protein synthesis inhibition | max response, % | AID 2314 | cell reporter, cycloheximide protein synthesis inhibition counterscreen | 300,000 tested, 12% active; in the data active = max response mostly above about 13%, no sharp cut-off; inactive = mostly below about 14%; also: read at 38.3 µM for the half of the compounds with a filed dose; 0% is about no effect
Shiga inhibitor: inhibitors of Shiga toxin in Vero cells | AID 2315 | inhibition, % at 38.7 µM | Vero cells, Shiga toxin protein synthesis inhibition reporter | 290,000 tested, 9.2% active; in the data active = inhibition mostly above about 28%, no sharp cut-off; inactive = mostly below about 43%; also: 0% is about no effect
Pf growth 96h: inhibits malaria parasite growth, 96 h; 320,000 tested, 6.9% active; AID 504834; Potency, µM (highest dose often 28.7 µM), inactives show top-dose activity change, negative = inhibition, actives largely listed as inhibitors; P. falciparum luciferase reporter growth, 96 h; also: potency is read from the fitted curve at half-maximal effect; % is scaled to controls: 0 for no effect and ±100 for the full control effect
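Compounds incubated with erythrocytes infected by luciferase-expressing P. falciparum (2% hematocrit, 0.05% parasitemia final) for 96 hours, 37 C in 5% CO2. Growth inhibition scored as decreased luciferase luminescence.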
Active calls of the source: *; [ ] = remark or other dose. Unless noted, calls follow the shape of the dose curve; as a rule, active = well fitted inhibition curve with a large enough effect; inconclusive = small, poorly fitted or top-dose-only effect, or another doubt; inactive = no such curve, though single readings can be large or run the other way.

For Cc1ccccc1/C=N/Nc1ncnc2nc[nH]c12 the results were Pf growth 48h -15%, Cycloheximide cs 21*, Shiga inhibitor 72* and Pf growth 96h 8%.
`Cc1ccc(CN2CCN(CC(=O)N/N=C/c3c[nH]c4ccccc34)CC2)cc1` gave LASV entry inh 18%, MARV entry inh 3%, Pf growth 48h 3%, Cycloheximide cs 0, Shiga inhibitor -5 and Pf growth 96h 8%.
CCOC(=O)/C(C#N)=C/c1c(N2CCN(c3ccccc3)CC2)nc2ccccn2c1=O was read as Pf growth 48h 23%, Cycloheximide cs 41*, Shiga inhibitor 18 and Pf growth 96h inconclusive.
For Cc1nn(C)c(Cl)c1/C=N/OC(=O)c1ccc(F)cc1 the results were Pf growth 48h -3%, Cycloheximide cs 9, Shiga inhibitor 2 and Pf growth 96h 46%.
Screening COc1ccc2c(c1)O[C@@H](c1ccc3c(c1)OCO3)[C@H](OC(=O)N[C@H](C)C1CCCCC1)C2=O returned MARV entry inh 9%[14.2 µM].
`COc1cc(NC(=O)c2cccs2)c(C(=O)OCC(=O)c2cc(C)n(-c3ccc(F)cc3)c2C)cc1OC` gave LASV entry inh inconclusive, MARV entry inh inconclusive, Pf growth 48h 94%, Cycloheximide cs 123*, Shiga inhibitor 98* and Pf growth 96h 2.6µM*.
Screening Cc1nc(N2CCN(Cc3ccc4c(c3)OCO4)CC2)[nH]c(=O)c1C returned Pf growth 48h 10%, Cycloheximide cs 3, Shiga inhibitor -12 and Pf growth 96h inconclusive.
Screening CCN(CC(=O)N1CCN(C)CC1)S(=O)(=O)c1ccc(Cl)cc1 returned LASV entry inh 5%, MARV entry inh -13%, Pf growth 48h -14%, Cycloheximide cs -1, Shiga inhibitor 6 and Pf growth 96h 9.3µM*.
For N#CC1=C(N2CCCCC2)c2cc3c(n2C1=O)CCCC3 the results were LASV entry inh inconclusive, MARV entry inh -26%, Pf growth 48h -12%, Cycloheximide cs -2, Shiga inhibitor -22 and Pf growth 96h inconclusive.
`COc1ccc2cc3[n+](cc2c1OC)CCc1cc2c(cc1-3)OCO2` gave LASV entry inh inconclusive, MARV entry inh inconclusive, Pf growth 48h 0.23µM*, Cycloheximide cs -3, Shiga inhibitor -14 and Pf growth 96h 0.15µM*.
Screening COc1cc(C(=O)Nc2ccc3c(c2)OCCO3)ccc1OC(F)F returned LASV entry inh -16%, MARV entry inh inconclusive, Pf growth 48h 14%, Cycloheximide cs 33*, Shiga inhibitor 66* and Pf growth 96h inconclusive.
Screening O=C(O)c1cccc(Cn2c(Cl)c(/C=N/NC(=O)c3ccccc3Cl)sc2=O)c1 returned LASV entry inh 15%, MARV entry inh 17%, Pf growth 48h 21%, Cycloheximide cs 6, Shiga inhibitor -2 and Pf growth 96h -17%.
`Cc1csc(SCC(=O)Nc2ccc3c(c2)OCCO3)n1` gave LASV entry inh 25%, MARV entry inh -12%[46.1 µM], Pf growth 48h 49%, Cycloheximide cs 42*, Shiga inhibitor 75* and Pf growth 96h 11%.
Screening COc1cc(/C=N/N=C(/C(=O)c2ccccc2)c2ccccc2)cc(OC)c1O returned LASV entry inh inconclusive, MARV entry inh -17%, Pf growth 48h -7%, Cycloheximide cs 5, Shiga inhibitor 7 and Pf growth 96h inconclusive.
For Cc1ccc2cc(C)c3nnc(SCC(=O)Nc4nc5c(s4)CCCC5)n3c2c1C the results were LASV entry inh 2%, MARV entry inh -24%, Pf growth 48h -7%, Cycloheximide cs 12*, Shiga inhibitor 20 and Pf growth 96h 12µM*.
`CC(=O)Nc1ccc(-c2nc3cc(Cl)ccc3o2)cc1` gave LASV entry inh inconclusive, MARV entry inh inconclusive, Pf growth 48h 123%, Cycloheximide cs 52*, Shiga inhibitor 109* and Pf growth 96h -5%.
`CCOc1ccccc1NC(=O)C1CCN(S(=O)(=O)c2ccc(OC)c(OC)c2)CC1` gave LASV entry inh -6%, MARV entry inh -3%, Pf growth 48h -39%, Cycloheximide cs 9, Shiga inhibitor -1 and Pf growth 96h 6.6µM*.
`O=C(Nc1nc2c(s1)COc1ccccc1-2)c1cccs1` gave Cycloheximide cs -4, Shiga inhibitor 5 and Pf growth 96h inconclusive.
C=CCN1C(=O)/C(=C2/Sc3ccccc3N2C)SC1=Nc1ccccc1C was read as LASV entry inh -26%, MARV entry inh 6%, Pf growth 48h -1%, Cycloheximide cs 9 and Shiga inhibitor -7.
`CCc1ccc(/C=N/NC(=S)NCCc2ccccc2)cc1` gave LASV entry inh inconclusive, MARV entry inh -22%, Cycloheximide cs -2, Shiga inhibitor -12 and Pf growth 96h 21%.
`COc1ccc(N(CC(=O)Nc2cccc(N(C)S(C)(=O)=O)c2)S(C)(=O)=O)cc1OC` gave LASV entry inh 14%, MARV entry inh -1%, Pf growth 48h -2%, Cycloheximide cs -1 and Shiga inhibitor -17.
`Cc1cccc(N2C(=O)NC(=O)/C(=C\c3cccn3-c3ccc(Cl)cc3)C2=O)c1` gave LASV entry inh inconclusive, MARV entry inh inconclusive, Pf growth 48h 24%, Cycloheximide cs 2, Shiga inhibitor 19 and Pf growth 96h 6%.
`COc1ccc(-c2cc(C(F)(F)F)nc(SCC(=O)NCc3cccs3)n2)cc1` gave LASV entry inh 2%, MARV entry inh -11%, Pf growth 48h 12µM*, Cycloheximide cs 7, Shiga inhibitor 9 and Pf growth 96h inconclusive.
Cc1cccc(-n2nc(C)c3c2NC(=O)CSC3c2ccccc2Cl)c1 (stereo not drawn) was read as LASV entry inh -26%[46.1 µM] and MARV entry inh inconclusive.
`Cc1ccc2c(=O)c(C(=O)NCc3cccs3)c[nH]c2c1` gave LASV entry inh 32%, MARV entry inh 15%, Pf growth 48h inconclusive, Cycloheximide cs 23*, Shiga inhibitor 51* and Pf growth 96h -29%.
For Clc1c(Cl)c(Cl)c(Cl)c(Cl)c1Cl the results were Cycloheximide cs -3 and Shiga inhibitor -9.
`CSc1ccccc1NC(=O)Nc1ccccc1Cl` gave LASV entry inh 15%, MARV entry inh 10%, Pf growth 48h -5%, Cycloheximide cs 24*, Shiga inhibitor 38 and Pf growth 96h 60%.
Screening CC(=O)NC(Cc1ccccc1)C(=O)N1CCN(C(=O)c2ccco2)CC1 (stereo not drawn) returned LASV entry inh 5%, MARV entry inh -1%, Pf growth 48h 1%, Cycloheximide cs -4, Shiga inhibitor -15 and Pf growth 96h 38%.

Bioassay records (PubChem BioAssay)
